# Only some compounds are listed: those with a hit (about 3% of all), similar ones and a draw of the others.
# MITF TRPM1 inh – inhibitors of MITF-dependent TRPM1 promoter reporter, primary screen, cell-based, SK-MEL-5, single point, luciferase. inhibition, % at 12.5 µM. SK-MEL-5 TRPM1 promoter luciferase, 24 h. 330,000 compounds, 0.83% hits;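 active means mean inhibition across replicates of 60% or more, whatever share of single replicates reaches that level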
# Peg3 prom inh – Peg3 promoter-driven luciferase inhibitors, primary screen, cell-based, HeLa, luciferase luminescence; AID 588405, 2011; HeLa PEG-Prom luciferase reporter, overnight; 360,000 compounds, 1.7% hits; inhibition, % at 20 µM;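 active means inhibition of at least 50% at 20 µM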
# CF NFkB block – inhibitors of PAF-induced NF-kB signaling, primary screen, cell-based, GFP fluorescence, uHTS; KKLEB NF-kB-GFP reporter, GFP fluorescence overnight; inhibition, % at 5 µM; 360,000 compounds, 0.86% hits; AID 588850, 2011;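 active means at least 50% inhibition at 5 µM, scaled per plate between neutral and stimulator controls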;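 further: PAF is a Pseudomonas aeruginosa culture filtrate used as stimulus; plate controls were PAF-stimulated DMSO wells for no effect and unstimulated DMSO wells for full effect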
# KKLEB cytotox – cytotoxicity in KKLEB CF airway cells, primary screen, cytotoxicity control for CF NF-kB inhibitor project, cell-based, uHTS, fluorescence assay plates | KKLEB CF airway cells viability, ATPlite luminescence, overnight; hits give low values; cells stimulated with P. aeruginosa culture filtrate | activity change (cytotoxicity), % at 5 µM | 360,000 compounds, 0.36% hits;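 active means corrected activity change at or below -50% at 5 µM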
# ABHD5-PLIN5 inh – ABHD5-PLIN5 interaction inhibitors, primary screen, cell lysate, split luciferase complementation, luminescence | Perilipin-5 (Homo sapiens) + 1-acylglycerol-3-phosphate O-acyltransferase ABHD5 (Homo … | Split G. princeps luciferase complementation, 4 h | inhibition, % at 4 µM | 360,000 compounds, 0.78% hits | AID 602281, 2012;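 active means inhibition above the mean inhibition across every tested compound plus 3 SD, cut at about 22% in these data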;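 further: 0% = DMSO only wells and the 100% control is not disclosed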
# HIF-2a inh – HIF-2a reporter inhibitors, primary screen, luminescence, 786-0 RCC cells | inhibition, % at 18.8 µM | 360,000 compounds, 0.72% hits | AID 624352, 2012 | 786-0 RCC cells HIF-2a reporter, luciferase luminescence, overnight;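 active means inhibition of the luminescence signal of 40% or more relative to plate controls, in a single-dose primary screen at 18.75 µM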
# Starred values were filed as active, the others as inactive; x = no result shown.
SMILES,MITF TRPM1 inh,Peg3 prom inh,CF NFkB block,KKLEB cytotox,ABHD5-PLIN5 inh,HIF-2a inh
c1ccc2c(c1)[IH]c1ccccc1-2,88*,96*,-49,0,0,52*
COC(=O)[C@@H]1N=C(c2ccc(OC)cc2)O[C@]12C(=O)N(Cc1ccc(OC)cc1)c1ccccc12,x,x,x,x,5,-4
O=C(NCC1=C(c2cccc3ccccc23)C[C@@H]2CC[C@H]1N2Cc1ccco1)c1cccs1,x,26,8,-2,10,4
O=S(=O)(c1cccc2ccccc12)N1Cc2ccccc2-n2nncc2C1,x,8,-18,-8,-6,-3
Cc1ccccc1C(=O)N1Cc2cnnn2-c2ccccc2C1C#N (stereo not given),-7,-15,-8,14,9,2
COC1=CC2C3Cc4ccc(OC)c(O)c4C2(CCN3C)CC1=O (stereo not given),4,-3,-1,6,3,9
COc1ccc(/C=C2/C(=O)N(Cc3ccco3)C(=O)N(C(C)C)C2=O)cc1,-2,21,-8,0,0,11
COC1=C(C)C(=O)C2=C(C1=O)C(CO)N1C(C#N)C3CC4C(C1C2N1CCOC41)N3C (stereo not given),76*,95*,88*,-23,-6,30
COC(=O)C1=C(c2ccc(F)cc2F)C[C@@H]2CC[C@H]1N2C(=O)N1CCC(O)CC1,-4,8,5,6,-1,18
O=C(Nc1cccc(OC(=O)N2CCCCC2)c1)N1CCCCC1,8,11,20,0,2,14
c1ccc(CN2COC3CCCCCC32)cc1 (stereo not given),x,-7,-14,-12,-2,8
CN(C)c1ccc(C(=O)N/N=C/C23CC[C@@H](O)CC2(O)CC[C@@H]2[C@@H]3CCC3(C)C(C4=CC(=O)OC4)CCC23O)cc1 (stereo not given in full),75*,105*,21,-52*,2,21
NC(Cc1ccc(Cl)cc1)c1csc(Nc2ccccn2)n1 (stereo not given),x,73*,24,-15,9,-27
COc1ccc(N2C(=O)CC(N3CCC(n4c(=O)[nH]c5ccccc54)CC3)C2=O)cc1 (stereo not given),-10,9,-1,-16,2,17
Cc1ccc(/C=C2\C(=O)NC(=S)N(c3ccc(F)cc3)C2=O)s1,59,107*,-45,-1,-5,-86
COc1ccc(C(=O)OCC2CN2c2cccc([N+](=O)[O-])c2)cc1 (stereo not given),x,x,x,x,2,-34
CCCCCn1c(=O)c(C(=O)Nc2nc3ccccc3[nH]2)c(O)c2ccccc21,6,23,30,-52*,-5,15
O=[N+]([O-])/C=C/c1c(Cl)cccc1Cl,111*,92*,57*,-3,22*,-6
O=[N+]([O-])c1ccc(NC2CCCC2)c2ccncc12,-1,26,28,-7,6,21
CC(=O)OC(C)(C)/C=C/C(=O)[C@](C)(O)[C@H]1[C@H](O)C[C@@]2(C)[C@@H]3CC=C4[C@H](C[C@H](O)C(=O)C4(C)C)[C@]3(C)C(=O)C[C@]12C,88*,103*,84*,-86*,11,79*
O=C1NC(=O)N(Cc2ccccc2)C(=O)/C1=C/C=C/c1ccco1,88*,13,87*,2,17,38
CCN1C(=O)/C(=C/c2ccc(N(CC)CC)cc2OC)C(=O)NC1=S,2,90*,36,-8,-3,27
O=C1NC(=O)N(c2ccccc2)C(=O)/C1=C/c1ccc(Sc2ccccc2)o1,33,50*,11,-6,16,28
CCOP(=O)(CCP(=O)(OCC)OCC)OCC.C[CH2][Sn]([Cl])([Cl])[CH2]C,85*,-57,53*,36,78*,-18
O=C1NC(=O)N(c2ccccc2)C(=O)/C1=C/c1ccoc1,21,4,9,-1,4,12
SMILES,MITF TRPM1 inh,Peg3 prom inh,CF NFkB block,KKLEB cytotox,ABHD5-PLIN5 inh,HIF-2a inh
CCOC(=O)C1=C(NC(=S)NC(=O)c2ccccc2)c2ccccc2CC12CCCC2,2,50*,16,-1,-7,0
CC(=NNC(=S)N1CC2CCC(CC2)C1)c1nccs1,57,-31,67*,-26,4,-251
CCN(CC)CCCNC(=O)c1c(O)c2ccccc2n(Cc2ccccc2)c1=O,-4,54*,8,-6,5,5
CCOc1cc(CNCCc2c[nH]c3ccccc23)cc(Cl)c1OCC,3,95*,0,0,15,21
CC12CC[C@H]3[C@@H](CCC4(O)C[C@H](O)CCC34/C=N/NC(=O)c3ccccc3O)C1(O)CCC2C1=CC(=O)OC1 (stereo not given in full),6,81*,-13,18,2,10
O=C(O)c1cc[c]([Hg][Cl])cc1,1,-14,-6,-8,82*,4
CC(C)N1C(=O)/C(=C/C=C/c2ccco2)C(=O)N(Cc2ccco2)C1=O,71*,32,-25,10,20,53*
COc1ccc(C(=O)N/N=C/C23CC[C@@H](O)CC2(O)CC[C@@H]2[C@@H]3CCC3(C)C(C4=CC(=O)OC4)CCC23O)cc1 (stereo not given in full),41,66*,-16,23,2,13
CC1=C(C)CN2CC(C#N)=C(N)C2C1 (stereo not given),x,3,-12,-1,-7,1
CC(C)(C#CC(=O)O)OOC(c1ccccc1)(c1ccccc1)c1ccccc1,9,20,-15,21,-1,19
CC1C2Cc3ccc(O)cc3[C@]1(C)CCN2CCc1ccccc1 (stereo not given in full),-7,-27,-11,6,5,-3
COCCCNC(=O)Cn1cc(/C=C2\C(=O)NC(=O)N(c3ccccc3F)C2=O)c2ccccc21,7,24,-12,0,27*,15
Cc1ccccc1NC(=O)N1Cc2ccccc2-n2nncc2C1,x,-6,-20,16,0,-12
c1ccc2c(c1)-c1cccc3cccc-2c13,-11,-19,-4,8,1,-10

# Bioassay records deposited in PubChem by several laboratories.
